Out of some 320,000 compounds screened, about 1,100 (0.34%) were called active. Only a selection was taken, and actives are over-represented in it overall. Unmarked numbers belong to inactive results.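 The calls were made as follows: active = GFP response vs DMSO above a set limit, about the screen mean plus 3 SD (cut at about 150% in these data); inconclusive = under 70 cell events counted for the yeast strain; inactive = the rest.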
Test: modulators of LAP4-GFP expression in yeast, primary screen, S. cerevisiae, multiplex flow cytometry, MLPCN library (AID 2023)
Details: 3 h, at 10 µM, stronger effect = higher value, median GFP as percent of DMSO wells

| SMILES | GFP response vs DMSO |
| --- | --- |
| Cc1c(O)c(C)c2c(c1O)C(=O)C[C@@H](c1ccccc1)O2 | 99.7% |
| CC(C)=CCC/C(C)=C/C(=O)O | 105% |
| O=C(CSc1ncnc2sccc12)N1CCN(C(=O)c2cccs2)CC1 | 107% |
| CC(NC(=O)C1CCCN(S(=O)(=O)c2ccc(-n3cnnn3)cc2)C1)c1ccc(F)cc1 (stereo not given) | 83.4% |
| NC(=O)Cc1nc2scc(-c3ccc(Cl)cc3)c2c(=O)[nH]1 | 95.5% |
| CCn1c(SCCC(C)C)nnc1-c1c[nH]c2ccccc12 | 169% (active) |
| CCCCCCSc1ccc(-c2nc3ccc(Cl)cn3c2NCc2ccccc2)cc1 | 99.4% |
| Cc1onc(NC(=O)c2ccc([N+](=O)[O-])o2)c1Br | 116% |
| O=[N+]([O-])c1ccc(S(=O)(=O)Nc2cccc(-c3ccc(N4CCCC4)nn3)c2)cc1 | 100% |
| COC(=O)c1ccc(-c2noc(CN(Cc3ccccn3)CC3CCCO3)n2)cc1 (stereo not given) | 98.4% |
| COc1ccc(Nc2ccc([N+](=O)[O-])cn2)cn1 | 89.6% |
| Cn1ncc(N2CCN(S(=O)(=O)c3ccc(Br)cc3)CC2)c(Cl)c1=O | 170% (active) |
| Cc1cc(Oc2ccc(Cl)cc2)nc(SCC(=O)c2ccccc2)n1 | 103% |
| Cc1ccc(SC(CC(=O)c2ccc(C(C)(C)C)cc2)C(=O)O)cc1 (stereo not given) | 170% (active) |
| COc1ccc(CN2CN(C3CCCC3)CSC2=S)cc1 | 98.2% |
| O=C(Nc1ccccc1C(F)(F)F)c1cc(-c2ccc(O)cc2)on1 | 151% (active) |
| CC1(C)CC(=O)CC2(C1)NCC(c1ccccc1Cl)c1c2[nH]c2ccccc12 (stereo not given) | 107% |
| O=C1CCN(CCCc2ccccc2)CCN1CCO | 109% |
| CCOC(=O)N1CCN(C(=O)c2cn(C)c3ccc(S(=O)(=O)N(CC)CC)cc3c2=O)CC1 | 102% |
| COc1ccc(Cn2c(-c3ccc(Cl)cc3)c[n+]3ccccc23)cc1 | 101% |

| SMILES | GFP response vs DMSO |
| --- | --- |
| O=C(NCCS(=O)(=O)c1ccc(Br)cc1)c1ccccc1Cl | 102% |
| CCc1noc(C)c1C(=O)N1CCCSC1=Nc1ccccc1OC | 101% |
| O=C(/C=C/c1ccc(Cl)cc1Cl)c1cccnc1 | 99.4% |
| Cc1cc(NC(=O)CCN2CCN(Cc3ccccc3)CC2)ccc1Br | 83.3% |
| Cc1ccc2nsnc2c1NC(=O)c1ccccc1[N+](=O)[O-] | 93.2% |
| CCCc1ccc(OCC(=O)NNC(=S)NC(=O)c2ccco2)cc1 | 182% (active) |
| O=C(c1cccc(Cl)c1)N1CCN(Cc2ccccc2)CC1 | 101% |
| Fc1ccc(/C=N/Nc2nc(-c3cccnc3)nc3ccccc23)cc1 | 165% (active) |
| O=C(NCCc1ccccc1Cl)C1CCC(=O)N(CCCc2ccccc2)C1 (stereo not given) | 87.4% |
| CCCc1[nH]nc2c1C(c1ccc(OC(=O)c3ccco3)cc1)C(C#N)=C(N)O2 (stereo not given) | 93.3% |
| CCCCC(=O)Nc1ccc2c(c1)C(=O)NC2=O | 107% |
| CN(C)c1nc(=Nc2cccc(Cl)c2)ss1 | 191% (active) |
| CN(c1ccccc1)S(=O)(=O)c1cc(C(=O)N2CCN(c3ncccn3)CC2)ccc1Cl | 91.2% |
| C=CCC1(CC=C)CCCN1C(=O)CC1C(=O)NCCN1Cc1ccccc1OC (stereo not given) | 93% |
| Brc1ccc(Nc2c3c(nc4ncnn24)CCC3)cc1 | 103% |
| CCn1c(=O)c([N+](=O)[O-])c(NCc2ccc3c(c2)OCO3)c2ccccc21 | 101% |
| Oc1cccc(/C=N/Nc2ccc(Cl)nn2)c1O | 89.6% |
| Cc1cc(NC(=O)CN2C(=O)NC(CCc3ccccc3)C2=O)no1 (stereo not given) | 92.5% |
| COC(=O)c1ccc(/C=C2/C(=O)Oc3ccccc32)cc1 | 93.2% |
| O=C(Nc1cccc2ccccc12)c1onc2c1CCCC2 | 94% |

| SMILES | GFP response vs DMSO |
| --- | --- |
| COc1ccccc1CNC(=O)CNC(=O)c1cn(-c2ccccc2OC)c(=O)c2ccccc12 | 95.4% |
| Cc1cccc(C)c1NC(=O)C(Cl)C(=O)c1ccccc1 (stereo not given) | 269% (active) |
| O=C(c1ccc(Cl)c([N+](=O)[O-])c1)N1CCN(c2ccccc2)CC1 | 165% (active) |
| O=C(/C=C/Sc1ncn[nH]1)c1ccc(Cl)cc1 | 219% (active) |
| COc1ccc(Cl)cc1NC(=O)CN(C)C(=O)CCCc1c[nH]c2ccccc12 | 99.5% |
| Cc1cc(=O)n2nc(N3CCCC(C(=O)NCc4cccc(Cl)c4)C3)sc2n1 (stereo not given) | 92.2% |
| CCOc1ccc(NC(=O)CN(C)C(=O)COc2cccc(CC)c2)cc1OCC | 100% |
| O=C(NC1CCCC1)C(=O)c1c[nH]c2ccccc12 | 100% |
| O=C(O)CCn1c(Cc2ccccc2)nc2ccccc21 | 88.9% |
| CC(C)=NN1C(=O)c2ccccc2NC1(C)C | 103% |
| O=C(COc1cccnc1[N+](=O)[O-])Nc1ccc(Cl)cc1F | 178% (active) |
| CCOC(=O)N1CCN(S(=O)(=O)c2ccc(Br)cc2)CC1 | 108% |
| Cc1cc(=O)n2nc(N3CCCC(C(=O)NCc4ccc(Cl)cc4)C3)sc2n1 (stereo not given) | 92.3% |
| Cc1ccc(C(=O)NNC(=O)C(C)Oc2ccc3ccccc3c2)o1 (stereo not given) | 104% |
| CCc1nnc(SCc2cccc(F)c2)nc1CC | 152% (active) |
| Cc1ccn(-c2cccc(-n3ccc(C)n3)n2)n1 | 100% |
| Cc1ccc2nc(C)cc(N/N=C/c3ccc(F)cc3)c2c1 | 103% |
| O=C(O)C1OC(C(=O)O)C2C1C(F)(F)C2(F)F (stereo not given) | 99.4% |
| CCOc1ccc(CCNC(=O)CN2C(=O)NC3(CCc4ccccc43)C2=O)cc1OCC (stereo not given) | 98.4% |
| COC(=O)c1ccc(N2CCOCC2)c(NC(=O)c2ccc(Br)o2)c1 | 84.3% |

From PubChem BioAssay AID2023 (NMMLSC, 2009)
